PPC-1+TRAIL kill: kills PPC-1 cancer cells in the presence of TRAIL; PPC-1 cells + TRAIL, ATPLite viability luminescence; cell killing (% activity), % at 4 µM or 5 µM; hit rate 0.41% among 220,000;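 active = cell killing above 50% in the first pass at 4 µM, then a duplicate retest at 5 µM averaging 50% or more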;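 note: plate controls were cells with TRAIL plus DMSO for no effect and medium-only wells lacking cells for full effect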
CF NFkB inh: cystic fibrosis NF-kB activation inhibition; hit rate 0.86% among 360,000; KKLEB NF-kB-GFP reporter, PAF-induced, GFP fluorescence overnight; inhibition, % at 5 µM;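 active = at least 50% inhibition at 5 µM, scaled per plate between neutral and stimulator controls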;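 note: PAF is a Pseudomonas aeruginosa culture filtrate used as stimulus; plate controls were PAF-stimulated DMSO wells for no effect and unstimulated DMSO wells for full effect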
HIF-2a inh: HIF-2a inhibition; 786-0 RCC cells HIF-2a reporter, luciferase luminescence, overnight; inhibition, % at 18.8 µM; hit rate 0.72% among 360,000;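 active = inhibition of the luminescence signal of 40% or more relative to plate controls, in a single-dose primary screen at 18.75 µM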
KKLEB tox: CF airway cell cytotoxicity counter-screen; KKLEB CF airway cells viability, ATPlite luminescence, overnight; active compounds read low; cells stimulated with P. aeruginosa culture filtrate; activity change (cytotoxicity), % at 5 µM; hit rate 0.36% among 360,000; AID 602141;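 active = corrected activity change at or below -50% at 5 µM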
iPSC survival up: increases survival of single human iPS cells | hiPSC single-cell survival, ATPlite luminescence; 100% = ROCK inhibitor wells, 0% = DMSO | survival enhancement, % at 20 µM | hit rate 0.044% among 360,000 | AID 602274; in the data active = survival enhancement above about 18%;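 note: cells exposed to compounds for 16 hours before the ATP read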
TRAIL sens C8: sensitizes caspase-8 expressing cells to TRAIL; hit rate 1% among 360,000; inhibition (viability loss, TRAIL sensitization), % at 10 µM; NB7+C8 cells + TRAIL, ATPlite viability luminescence; AID 624354;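 active = compounds causing at least 50% loss of cell viability in the single-dose screen, relative to plate controls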
Mdm2 MdmX conf: confirmation of inhibitors of human Mdm2/MdmX interaction, set 2. SaOS-2 split-luciferase Mdm2/MdmX complementation, luminescence. inhibition, % at 8 µM. AID 504601. shares compounds with HIF-2a inh. hit rate 99% among 740;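 active = mean inhibition of the luminescence signal across two replicates at or above 26 percent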
HIF-2a inh conf: HIF-2a inhibition, single concentration confirmation; shares compounds with HIF-2a inh; 786-0 RCC cells, HIF-2a luciferase reporter luminescence, overnight; inhibition, % at 18.8 µM; hit rate 56% among 1,800; AID 651580;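 active = mean inhibition across four replicates of at least 40 percent at the single tested concentration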
HIF-1a counter: HIF-1a inhibition counter-screen for HIF-2a hits | AID 651589 | MiaPaCa-2 HIF-1a luciferase reporter, desferoxamine, overnight | inhibition, % at 18.8 µM | shares compounds with HIF-2a inh | hit rate 72% among 1,800;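 active = mean inhibition of the reporter signal across four replicates at the single tested dose of 50% or more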
* marks the source's active call; other numbers are inactive results; / = not tested or not shown. An excerpt weighted towards active compounds, which were near 2.2% of everything screened.

SMILES | PPC-1+TRAIL kill | CF NFkB inh | HIF-2a inh | KKLEB tox | iPSC survival up | TRAIL sens C8 | HIF-2a inh conf | HIF-1a counter | others
CCc1ccc(C(=O)Nc2nc3ccccc3[nH]2)cc1 | / | 5.0 | 63.0* | -69.4* | -0.8 | 96.3* | 84.3* | 83.7*
CNC(=O)c1cc(S(=O)(=O)Nc2ccc3c(c2)OCO3)ccc1C | / | 24.7 | 8.9 | -5.5 | -0.2 | 2.6 | / | /
O=c1[nH]c(CN2CCN(S(=O)(=O)/C=C/c3ccccc3)CC2)nc2cc(Cl)ccc12 | 16.0 | -10.1 | 50.0* | -24.3 | -0.3 | 25.4 | 18.1 | 93.1*
CCN(CC)S(=O)(=O)c1ccc(N2CC(C(=O)Nc3cccc(C(=O)NC4CC4)c3)CC2=O)cc1 (configuration not stated) | / | 8.9 | 2.5 | -10.9 | 2.6 | -2.5 | / | /
O=C(Nc1ccccn1)c1ccc(C(=O)c2ccccc2)cc1 | / | 9.2 | -209.4 | -18.4 | -0.4 | 19.7 | / | /
CCOC(=O)C1CCN(C(=O)COC(=O)CSc2ccc(C(N)=O)cc2[N+](=O)[O-])CC1 | / | 12.6 | 14.5 | 8.4 | 0.3 | 10.0 | / | /
O=C1c2ccccc2C(=O)C1c1ccccn1 | 25.4 | 0.2 | -235.5 | 1.0 | -0.4 | 33.8 | / | /
C=CCn1c(C)cc(C(=O)CSc2ccc(NC(C)=O)cc2)c1C | 19.1 | 7.8 | 50.2* | -7.8 | 0.7 | 1.8 | 66.5* | 43.0
O=C1Nc2ccccc2/C1=C/C(=O)c1cccs1 | 8.9 | 35.0 | 54.0* | -20.0 | -6.3 | 5.9 | 37.5 | 41.5
Cc1ccc(S(=O)(=O)Nc2cccc3cccnc23)cc1 | 4.2 | 56.7* | 81.3* | 6.4 | -2.2 | 18.8 | 65.9* | -178.8 | Mdm2 MdmX conf=103.2*
CN(C(=O)c1ccccc1Cl)c1ccccc1C(=O)NCCc1ccccc1 | / | 20.2 | 21.6 | -4.9 | 1.8 | -3.7 | / | /
COc1ccc(C(=O)O/N=C(\N)Cc2ccc(Cl)c(Cl)c2)cc1OC | 0.0 | 44.7 | 87.9* | -23.5 | -1.7 | 25.3 | 1.0 | -80.9
O=C1CCC2S/C(=C/Nc3ccc(C(F)(F)F)cc3)C(=O)N12 (configuration not stated) | 30.2 | -3.9 | 96.8* | 5.3 | 4.7 | -2.6 | 98.3* | 105.2*
COc1ccc(Cn2c(SCc3cc(C)ccc3C)nc3cc(OC)c(OC)cc3c2=N)cc1 | 18.4 | 25.0 | 94.7* | -43.6 | -3.7 | 91.7* | 1.5 | 106.6* | Mdm2 MdmX conf=102.7*
CC(=O)[C@@]1(O)C(C)CC2C3C=C(C)C4=Cc5c(cnn5-c5ccccc5)C[C@]4(C)C3C(O)C[C@@]21C (some centres not stated) | 14.1 | 87.9* | 66.6* | 8.9 | 4.0 | 10.8 | 34.5 | 95.2*
CC(=O)Nc1ccc(NC2=C(Cl)C(=O)c3ccccc3C2=O)cc1 | 16.4 | / | / | / | / | / | / | / | Mdm2 MdmX conf=103.2*
COc1ccc(/C=C/C(=O)c2cc(F)ccc2OC(=O)c2ccccc2)cc1OC | / | 53.0* | 44.1* | -20.3 | -5.9 | 4.7 | 36.2 | 21.3
CCOc1cccc(C(=O)Nc2cccc(-c3nnc(-c4ccccc4)o3)c2)c1 | 18.8 | -1.3 | -73.8 | -2.9 | -2.3 | 14.9 | / | /
COc1ccc(C(=O)/C=C2/C(=O)Nc3ccccc32)cc1OC | / | 23.0 | 40.5* | -11.1 | -0.6 | 22.8 | 41.8* | 44.2
C=C1C(=O)c2sccc2C(c2ccc(OC)c(OC)c2)C1COC(C)=O (configuration not stated) | / | 83.8* | 86.5* | -91.5* | 4.9 | 92.7* | 99.3* | 106.5*
COc1cc(OC)cc(-c2cc3nc(C)c(CCC(=O)O)c(C)n3n2)c1 | -8.0 | 1.0 | 81.6* | -6.9 | -0.2 | 4.5 | 89.7* | 85.7*
CCOc1ccc(NC(=S)N2CCC(C(=O)c3ccc(F)cc3)CC2)cc1 | / | -1.8 | 8.5 | 2.4 | 0.9 | -12.7 | / | /
COc1ccc(NC(=O)CSc2nnc(-c3cccc(O)c3)o2)cc1 | / | -20.2 | -136.1 | -3.8 | -0.5 | -0.9 | / | /
COc1ccc(CNC(=O)[C@@H](C)NC(=O)C2CCN(C(=O)[C@@H](N)CCSC)CC2)cc1 | / | 15.3 | 11.8 | -7.0 | 2.1 | -17.2 | / | /
CC(C)c1nnc(NC(=O)c2nc(S(=O)(=O)Cc3ccc(F)cc3)ncc2Cl)s1 | / | 89.2* | 64.3* | -100.7* | 0.1 | 94.4* | 66.2* | 106.9* | Mdm2 MdmX conf=103.2*
SMILES | PPC-1+TRAIL kill | CF NFkB inh | HIF-2a inh | KKLEB tox | iPSC survival up | TRAIL sens C8 | HIF-2a inh conf | HIF-1a counter | others
CC(=NNC(=S)Nc1ccccc1)c1ccccn1 | / | 30.8 | 71.2* | -7.0 | -1.9 | -9.4 | -79.9 | -330.1
Nc1nc(F)nc2c1ncn2[C@@H]1O[C@H](CO)[C@@H](O)[C@H]1O | / | 81.4* | 56.7* | -28.5 | -0.7 | 57.5* | 55.4* | 106.6*
O=C(O)CC1=C(O)C(=O)N(c2ccccc2)C1c1ccc(Br)cc1 (configuration not stated) | 1.8 | -11.5 | -8.5 | -19.0 | 8.0 | 12.1 | / | /
CCC[C@@H](CNC)NC[C@H](Cc1ccccc1)NCCCCc1ccccc1 | / | 5.1 | -2.3 | -15.7 | -3.2 | 33.7 | / | / | Mdm2 MdmX conf=103.2*
CN1CCN(C2=C(NS(=O)(=O)c3cccs3)C(=O)c3ccccc3C2=O)CC1 | -12.4 | -3.9 | -3.4 | 11.2 | -0.5 | 26.6 | / | /
Cc1ccc(Cn2c(SCC(=O)N(C)C3CCS(=O)(=O)C3)nc3ccccc3c2=O)cc1 (configuration not stated) | / | -6.7 | 9.1 | -0.1 | -0.4 | -20.7 | / | /
FC(F)(F)c1cc(C(F)(F)F)c2ccc(N3CCN(c4ccc(Cl)cc4)CC3)nc2n1 | 15.1 | 4.1 | 5.2 | -24.1 | -0.6 | 2.8 | / | /
CN(CCO)c1cc(Sc2nc3ccccc3s2)c2nonc2c1[N+](=O)[O-] | 9.3 | 17.5 | 86.5* | -4.3 | -0.7 | 60.3* | 88.8* | 73.0*
CCSCCc1nnc(NC(=O)Nc2cccc(C(F)(F)F)c2)s1 | 42.0 | 69.8* | 8.8 | -56.5* | -2.8 | 43.5 | / | / | Mdm2 MdmX conf=98.0*
CC[C@@]1(C(=O)OC)N[C@H](CN(C)C(=O)COc2ccccc2)[C@@H]2C(=O)N(Cc3ccccc3)C(=O)[C@@H]21 | / | 10.0 | -0.5 | 2.7 | 1.5 | -8.3 | / | /

Bioassay records deposited in PubChem by Sanford-Burnham Center for Chemical Genomics.
